Data: PubChem BioAssay (NCI)
Several values for one entry are separate records, joined by “and”; a condition that tells them apart may be missing. Equal values may be shown once. This is part of a sample that, as a whole, favours compounds with a hit. Of some 79,000 tested, about 15% had one in any assay. Activity calls are given as the source filed them. Rule as the data show it: active = growth inhibition above about 70%; inactive = the rest.

Columns and labels:
[1] = NCI Yeast Anticancer Drug Screen. Data for the rad50 strain (AID 155);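 also: 0% = growth of vehicle-only cultures of the same strain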; conditions: S. cerevisiae rad50 strain growth inhibition, hits give high values; at 50.0 µM unless noted
Method in brief: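 Growth of the mutant yeast was measured after compound exposure and referenced to vehicle-treated cultures.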

[2] = NCI Yeast Anticancer Drug Screen. Data for the mec2-1 strain (AID 157); conditions: S. cerevisiae mec2-1 strain, hits give high values; at 50.0 µM unless noted
Method in brief: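 Mutant yeast (mec2-1) grown with compound; growth inhibition relative to vehicle control reported.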

[3] = NCI Yeast Anticancer Drug Screen. Data for the sgs1 mgt1 strain (AID 161);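 also: 0% = growth of cultures given vehicle only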; conditions: S. cerevisiae sgs1 mgt1 strain, hits give high values; at 50.0 µM unless noted
Method in brief: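 Yeast cells carrying a defined DNA-repair defect were exposed to test compounds. Growth inhibition was measured relative to vehicle-treated controls.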

[4] = NCI Yeast Anticancer Drug Screen. Data for the cln2 rad14 strain (AID 165);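 also: 0% = growth equal to vehicle treated cultures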; conditions: S. cerevisiae cln2 rad14 strain, hits give high values; at 50.0 µM unless noted
Method in brief: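 Readout is yeast growth inhibition versus vehicle-treated controls, using a strain with cln2 and rad14 alterations exposed to compound.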

[5] = NCI Yeast Anticancer Drug Screen. Data for the bub3 strain (AID 167); conditions: S. cerevisiae bub3 mutant strain, hits give high values; at 50.0 µM unless noted
Method in brief: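 Whole-cell yeast assay. The mutant strain was incubated with compounds, and growth inhibition was determined by comparison with vehicle-treated cells.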

[6] = NCI Yeast Anticancer Drug Screen. Data for the mlh1 rad18 strain (AID 175); conditions: S. cerevisiae mlh1 rad18 strain growth inhibition, hits give high values; at 50.0 µM unless noted
Method in brief: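 Genetically defined yeast (DNA repair-deficient) exposed to compounds; growth inhibition determined relative to vehicle.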

Measured: growth inhibition

O=c1[nH][nH]c2ccccc12
inactive: [1] 23.1% | [2] -11.3% | [3] 13.1% | [4] 13.9% | [5] 8.9% | [6] 12.2%

O=C(O)C(NCCCCCNC(C(=O)O)c1ccccc1)c1ccccc1 (stereo not given)
inactive: [1] 15.8% | [2] 21.2% | [3] 15.9% | [4] 24.9% | [5] 13.9% | [6] 24.6%

CN(C)C(=S)/N=c1\ssc(=S)n1Cc1cccnc1
inactive: [1] -20.6% | [2] -14.4% | [3] 5.5% | [4] 22.9% | [5] -13.7% | [6] -62.8%

O=CNc1nc[nH]c1-c1noc(=O)[nH]1
inactive: [1] -2.75% | [2] -9.5% | [3] -3.5% | [4] -23.9% | [5] -10.8% | [6] -6.8%

CCCCCCCC[n+]1ccc(C#N)cc1
inactive: [1] 11.7% | [2] 4% | [3] 14.3% | [4] 15.9% | [5] 5.65% | [6] 19%

CCCCCOC(=O)C#CC(=O)OCCCCC
active: [1] 99.8% | [2] 99.8% | [3] 99.7% | [4] 99.4% | [5] 99.8% | [6] 99.7%

CCCCCCCC(=O)Nc1cccc(O)c1
inactive: [1] 4.8% | [2] -6.95% | [3] -11.7% | [4] -34.9% | [5] -6.3% | [6] -6.15%

O=C1CN(c2cccc(C(F)(F)F)c2)C(=O)CN1/N=C/c1cccnc1
inactive: [1] -28.4% | [2] -5.2% | [3] 10.8% | [4] -4.35% | [5] 27.9% | [6] -8.45%

Cc1ccc(-c2c(C)c(-c3ccccc3)c(-c3ccccc3)c(C)c2-c2ccccc2)cc1C
inactive: [1] 63.3% | [3] 25.8% | [6] 65%
active: [2] 77.3% | [4] 82% | [5] 97.5%

Cc1cn(C2CC(O)C(CO)O2)c(=O)nc1N1CCSCC1 (stereo not given)
inactive: [1] 2.5% | [2] -7.05% | [3] -2.6% | [4] -32.8% | [5] -12% | [6] -8.8%

CC1CCC2(C(=O)O)CCC3(C)C(=CCC4C5(C)CCC(O)C(C)(C)C5CCC43C)C2C1C (stereo not given)
inactive: [1] 12.8% and 11.4% | [2] 11.3% and 0.15% | [3] 12.3% and -9.2% | [4] 0.45% and 16.4% | [5] 5.8% and -7.4% | [6] 14.4% and 0.85%

CCOC(=O)Nc1ccc(F)cc1C
inactive: [1] 14.8% | [2] 5.3% | [3] -7.55% | [4] -4% | [5] 7.3% | [6] -1%

Nc1cc(S(=O)(=O)O)cc2cc(S(=O)(=O)O)cc(S(=O)(=O)O)c12
inactive: [1] -31.6% | [2] -51% | [3] -29.6% | [4] -144% | [5] -17.5% | [6] 23.4%

CC(C)(C)C(=O)Oc1ccc([N+](=O)[O-])cc1
inactive: [1] 2.15% | [2] -0.35% | [3] -7.55% | [4] -30.4% | [5] -33.1% | [6] 10.2%

Cc1ccc(S(=O)(=O)OC2CSS(=O)CC2OS(=O)(=O)c2ccc(C)cc2)cc1 (stereo not given)
inactive: [1] 12.8% | [2] -3.15% | [3] 4.45% | [4] 19.1% | [5] -1.4% | [6] 21.1%

CCCCCCCCCCCCC(C)O (stereo not given)
inactive: [1] -23.2% | [2] -50.1% | [3] -18.8% | [4] 5.05% | [5] -21.1% | [6] -24.8%

O=C(NO)/C(CC(=O)c1cccc(O)c1)=N\O
inactive: [1] -7.05% | [2] 10.1% | [3] -7.35% | [4] -8.55% | [5] -11.1% | [6] 5.5%

COc1ccc(C(=O)Oc2ccccc2C(C)=O)cc1
inactive: [1] -2.65% | [2] -7.05% | [3] 0.7% | [4] -24.6% | [5] -5.6% | [6] -12.8%

CC(C)(C)OC(=O)NCC(=O)NC1C/C(=N\O)c2sccc21 (stereo not given)
inactive: [1] 17.4% | [2] 5.8% | [3] 11.3% | [4] 15.6% | [5] -5.35% | [6] 39.5%

CC(=O)NNC(=O)C(N)Cc1ccc(O)cc1 (stereo not given)
inactive: [1] 13.5% | [2] 23.1% | [3] 40.5% | [4] 12.2% | [5] 2.95% | [6] 14.8%

N#Cc1ccc(CC(=O)c2ccccc2)cc1
inactive: [1] -6.05% | [2] 12.8% | [3] 0.45% | [4] -27.4% | [5] -0.75% | [6] 3.15%

CCOC(=O)[C@]12C3C=CC(C3)C1C(=O)C1OC12 (stereo not given in full)
inactive: [1] -29% | [2] -26.8% | [3] -19.3% | [4] -0.5% | [5] -26.6% | [6] -45.1%

CC(=O)Sc1ccc2c(c1)-c1ccccc1C2=O
inactive: [1] 28.6% | [2] 27.2% | [3] 22.4% | [4] 8.25% | [5] 39.6% | [6] 16.9%

CCOC(=O)C1=CC(C(=O)OCC)=C2C=CC=C3C=CC=C1N32
inactive: [1] 7.75% | [2] 8.7% | [3] 25.9% | [4] -1.65% | [5] -18% | [6] -2.95%

N#C/C(=C\c1ccc2ccccc2c1)C(=O)c1ccccc1
inactive: [1] 13.7% | [2] -14.3% | [3] -15.3% | [4] 17.8% | [5] -17.7% | [6] -47.7%

NC(=S)c1cccc(OCCc2ccccc2)c1
active: [1] 97.7% | [2] 99.4% | [3] 99% | [4] 96.3% | [5] 99.2% | [6] 98.7%

Cc1nnc2sc(N/N=C/c3ccccc3)nn12
inactive: [1] -35.5% | [2] -29.9% | [3] -69.2% | [4] -13.8% | [5] -10.1% | [6] -71.3%

O=C(CCCN1CCC2(CC1)C(=NC1CCCCC1)NC(=O)N2c1ccccc1)c1ccc(F)cc1
inactive: [1] -10.8% | [2] -3.6% | [3] -3% | [4] 3.45% | [5] 13.7% | [6] -6.85%

O=C(CI)NCc1cn(C2CC(O)C(CO)O2)c(=O)[nH]c1=O (stereo not given)
inactive: [1] 4.9% | [2] 3.85% | [3] 5.85% | [4] 19.8% | [5] 1.15% | [6] 3.3%

CC1=NN(C(=O)c2ccc(Cl)cc2)C(=O)/C1=C/c1cccc([N+](=O)[O-])c1
inactive: [1] -16.7% | [2] -26.2% | [3] -44.9% | [4] -10.6% | [5] -15.9% | [6] -28.4%

N#Cc1ccc(-c2ccc(C#N)cc2)cc1
inactive: [1] -19.4% | [2] -23.3% | [3] -14.1% | [4] 9.05% | [5] -20.1% | [6] 7.05%

Nc1ncc(C(=O)O)s1
inactive: [1] -17.3% | [2] -4.6% | [3] -23.1% | [4] 7.35% | [5] 3.35% | [6] -4.8%

COc1ccc(CC2c3cc(OC)c(OC)cc3CC[N+]2(C)C)cc1OC (stereo not given)
inactive: [1] -13.1% | [2] -20.8% | [3] 1.6% | [4] 10.9% | [5] -1.65% | [6] -46.4%

Cc1c(Cl)cccc1NC(=O)COc1ccc(Cl)cc1
inactive: [1] 16.4% | [2] 9.4% | [3] 4.2% | [4] -3.7% | [5] 6.5% | [6] 4.05%

CN1C2=NCCN2C(=O)c2cc(Cl)ccc21
inactive: [1] 1.05% | [2] -21.9% | [3] 15.6% | [4] 8.65% | [5] 13.7% | [6] 9.9%

CCCOC(=O)c1ccc([N+](=O)[O-])cc1
inactive: [1] 16.4% | [2] 4.2% | [3] 14.2% | [4] 8.75% | [5] -16.7% | [6] -23.1%

Cc1nc2ccc(Br)cc2c(=O)n1-c1ccc(-c2n[nH]c(=S)n2-c2ccccc2)cc1
inactive: [1] 14% | [2] 13.2% | [3] 13.4% | [4] -27.9% | [5] 6.8% | [6] 42.4%

CC(=O)Nc1nc(SCc2ccccc2)c2[nH]cnc2n1
inactive: [1] -25.2% | [2] 1.75% | [3] 0.6% | [4] -43.5% | [5] 31.2% | [6] 7.3%

Cc1ccc(Cl)cc1NC(=O)c1ccccc1
inactive: [1] 3.45% | [2] -1.25% | [3] -8.5% | [4] -28.9% | [5] -18.1% | [6] 14.8%

CC(=C/c1ccccc1)/C=C1/NC(=S)NC1=O
inactive: [1] -25.6% | [2] -41.9% | [3] -16.4% | [4] -2.7% | [5] -23.4% | [6] -21.4%
